Assay outcomes: PubChem BioAssay, Fisher Drug Discovery Resource Center
The entries come from a sample that favours hits as a whole.
mcGAS MS inh – mouse cGAS inhibition by mass spec. Q8C6L5. recombinant mouse cGAS, cGAMP by RapidFire MS. inhibition, % at 12.5 µM. 130,000 tested, 0.18% active. AID 1259397;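 active = inhibition of cGAS enzyme activity at or above 60%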;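 note: enzyme stimulated by 45 bp dsDNA with ATP and GTP substrates; cGAMP share of summed cGAMP plus half ATP and half GTP signals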
Target sequence (Q8C6L5 whole entry, looked up): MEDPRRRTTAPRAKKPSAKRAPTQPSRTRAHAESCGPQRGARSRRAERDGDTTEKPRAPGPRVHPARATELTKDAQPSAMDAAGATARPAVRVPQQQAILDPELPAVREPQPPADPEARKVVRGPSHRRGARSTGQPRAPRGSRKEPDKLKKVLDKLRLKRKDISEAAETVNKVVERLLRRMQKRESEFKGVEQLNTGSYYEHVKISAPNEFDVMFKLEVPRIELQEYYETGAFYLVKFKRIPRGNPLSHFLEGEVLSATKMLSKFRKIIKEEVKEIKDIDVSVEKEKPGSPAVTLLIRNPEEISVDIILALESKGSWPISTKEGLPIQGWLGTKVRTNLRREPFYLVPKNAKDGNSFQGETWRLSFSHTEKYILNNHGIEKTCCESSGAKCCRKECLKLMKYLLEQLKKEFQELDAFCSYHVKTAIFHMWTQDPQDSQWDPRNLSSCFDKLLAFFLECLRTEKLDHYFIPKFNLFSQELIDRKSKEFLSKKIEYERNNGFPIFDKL
* marks the source's active call; other numbers are inactive results; ! = not active in a repeat.

SMILES	mcGAS MS inh
O=c1[nH]c(Cn2cnnc2)nc2ccccc12	2
COc1ccc(Br)c(C(=O)Nc2cc(C(=O)Nc3ccc(Cl)cc3)ccc2N2CC3CC(C2)c2cccc(=O)n2C3)c1 (stereo not drawn)	-2
N#Cc1ccccc1NC(=O)C1=COCCO1	-8
COCCNc1ncc2c(n1)c(=O)c(C#N)c1[nH]c3ccc(Br)cc3c(=O)n12	25
COc1ccnc(NCC(c2c(F)cccc2Cl)N(C)C)n1 (stereo not drawn)	3
O=S(=O)(c1ccccc1)C1(c2ccccc2)OCCO1	-3
COc1cc(=O)n(-c2ccccc2)nc1C(=O)N1CCc2ccccc21	-24
COC(=O)c1cc(C=C2N=C(c3ccc(C)cc3)OC2=O)oc1C	-9
CCOc1cc(-c2[nH]c(=S)[nH]c(=O)c2C#N)ccc1O	99*
OC(c1ccccn1)C1CCN(c2nncc(-c3ccccc3)n2)CC1 (stereo not drawn)	-1
COc1cc(CSc2ncc(CO)n2CC(=O)NC2CC2)cc(OC)c1	-6
Cc1[nH]n(-c2nc3ccccc3[nH]2)c(=O)c1C	29
CCCC1(CNC(=O)c2c(C)oc3ncn(C)c(=O)c23)CCC1	-9
Cc1ccc(N2Cc3ccccc3C2=O)cc1	-5
COC(=O)C(C)Sc1nc2sc3c(c2c(=O)n1C)CCC3 (stereo not drawn)	-2
CN(CC(=O)Nc1cccc(C(F)(F)F)c1)S(=O)(=O)c1cccc2cnccc12	-1
Cc1cc(C)c(C(=O)O)c(=O)[nH]1	-4
N#Cc1cccc(N/N=C2\CCn3cccc32)c1	-7
CC(C)C(CNC(=O)CCn1c(=O)oc2cc(S(=O)(=O)N3CCCC3)ccc21)N1CCOCC1 (stereo not drawn)	-9
N#Cc1ccc(F)c(CSCc2cccc(OCC(N)=O)c2)c1	-9
COc1c(Cl)ccc(Cl)c1C(=O)O	98*
COc1ccc(NC(=O)c2cc(=O)c(OC)c[nH]2)cc1OC	-4
O=C(CCCNC(=O)C12CC3CC(CC(C3)C1)C2)Nc1cccc(Cl)c1	-3
CCC(=O)N1CCCN(CCCN2C(=O)NC(C)(C)C2=O)CC1	-10
Cn1c(=O)[nH]c(=O)c2c1nc(NCCc1ccccc1)n2CCCc1ccccc1	-2
SMILES	mcGAS MS inh
CCCc1nc2nc(C)c([N+](=O)[O-])c(=O)n2[nH]1	-6
O=P1(NCCO)C=C(c2ccccc2)OC(c2ccccc2)=C1	-5
CC(=O)N1CCC(N2CCN(c3ccncc3F)CC2)CC1	62*
O=C1C=CC(=O)N1c1ccccc1	-6
CCC1(CC)N([O-])C(C)=C(c2ccccc2)[N+]1=O	79*
O=S(=O)(Nc1ccc2c(c1)CCC2)c1ccc(Br)cc1	-9
c1csc(-c2noc(CN3CCCN(c4nc5ccccc5s4)CC3)n2)c1	-5
COc1ccc(NS(=O)(=O)N2CCc3ccccc3C2)cn1	-13
O=C(NNC(=O)c1cn[nH]c1-c1ccc(F)cc1)c1ccc(F)cc1	-2
COc1ccc(C)cc1S(=O)(=O)NCc1ccc(Cl)cc1	-3
Cc1cccc(NC(=O)c2ccc(S(=O)(=O)Nc3cccc(C(F)(F)F)c3)o2)n1	-3
Cc1ccc(/C(=C2\OC(=O)c3ccccc32)[N+](=O)[O-])c(C)c1	5
CN(Cc1ccc(-c2nc(-c3ccncc3)cc(=O)[nH]2)cc1)Cc1ccoc1	-19
O=C(Nc1ccc(F)cc1)N1CCC(n2cc(CN3CCOCC3)nn2)CC1	-6
O=C1C=CC(=O)N1c1cc(Cl)cc(Cl)c1	67*
Nc1ccc2c(c1N)C(=O)c1ccccc1C2=O	4
CCc1cccc(NC(=O)CCC(=O)NCc2snnc2C)c1	-20
O=C(c1ccccc1OCc1ccccc1Cl)N1CC(O)C1	-16
C[n+]1cc2c3c(ccc2c2ccc4cc5c(cc4c21)OCO5)OCO3	85*!
Oc1cccc(Oc2ccncn2)c1	-11
COc1ccc(OC)c(CNCc2c(C)nc3ccccn23)c1	-3
Cc1ccc(-n2c(SCC(=O)N3CCCC(C)C3)nnc2N2CCOCC2)cc1 (stereo not drawn)	-3
Cc1nc(-n2ncc(C#N)c2N)c2c3c(sc2n1)CCCC3	2
COc1ccccc1-c1cccc2c1COCC(=O)N2C	-18
CCOC(=O)NNC(=O)c1cc(C)oc1C	-12
SMILES	mcGAS MS inh
O=C1CCC(C(=O)N2CCC(CCn3cccn3)CC2)CN1CCN1CCOCC1 (stereo not drawn)	0
COc1cccc(C=CC(=O)c2ccc(Cl)c(Cl)c2)c1OC	9
O=C(c1ccnc(N2CCCC2)n1)N1CCCC(n2cncn2)C1 (stereo not drawn)	-1
Cc1cc(O)c(C2=Nc3cc(C(F)(F)F)ccc3SC(c3ccc(O)c([N+](=O)[O-])c3)C2)c(=O)o1 (stereo not drawn)	67*
O=c1c(-c2ccc(O)cc2)coc2cc(O)ccc12	-4
CC(=O)N1CCN(C(C)(C)c2nnnn2-c2c(C)cccc2C)CC1	-2
Cc1ccc(Cn2nccc2NC(=O)c2cnc(C(C)(C)C)s2)o1	-9
Cc1cc2n(c1)CCn1c(C)ccc1-2	-2
Nc1cc(N)nc(SCC(=O)Nc2cccc(N3CCCC3=O)c2)n1	-4
Cc1cc(-c2ccc(NN=C3C=Cc4c(S(=O)(=O)O)cc(S(=O)(=O)O)c(N)c4C3=O)c(C)c2)ccc1NN=C1C=Cc2c(S(=O)(=O)O)cc(S(=O)(=O)O)c(N)c2C1=O	95*
Cc1cc(-n2nc(C)cc2NS(=O)(=O)c2cccs2)nc(C)n1	-4
Nc1nonc1-c1noc(C2CC2c2ccccc2)n1 (stereo not drawn)	-2
CN1CCCC2(CCN(C(=O)c3cc4sccc4[nH]3)C2)C1=O (stereo not drawn)	11
O=C(O)c1ccc(N=Nc2c(-c3ccccc3)[nH]n(-c3ccc([N+](=O)[O-])cc3)c2=O)cc1	76*
COC(=O)C1CCCN1S(C)(=O)=O (stereo not drawn)	-10
O=C(O)CN1C(=O)C(=NN2C(=O)CSC2=S)c2ccccc21	92*
O=C(c1cccs1)N1CCC(c2nc3cc(Cl)ccc3s2)CC1	-9
CC(=O)[C@]1(O)Cc2c(O)c3c(c(O)c2[C@@H](O[C@H]2C[C@H](N)[C@H](O)[C@H](C)O2)C1)C(=O)c1ccccc1C3=O	90*
CN1C[N+]([O-])=C(c2ccccc2)C1(C)C	-9
O=C(c1n[nH]c(=O)c2ccccc12)N1CCN(S(=O)(=O)c2cccc(Cl)c2)CC1	87*
CC(C)=CC(=O)N1CCC(c2cc(C(C)C)n[nH]2)CC1	-11
CN(Cc1cnn(-c2ccccc2)c1)C(=O)CCl	-4
C=C(N/N=C1/NC(=O)CS1)c1ccccc1	-6
Cc1cccc(OCC(=O)NCCCn2nc(-c3ccccc3)ccc2=O)c1C	6
O=c1/c(=C/c2ccc(N3CCOCC3)cc2)sc2nc3cc(Br)cnc3n12	81*
SMILES	mcGAS MS inh
N#CCC1=NNC2(O1)C(=O)Nc1ccccc12 (stereo not drawn)	-12
O=C1CSC(c2cccc(C(F)(F)F)c2)N1c1ccc(O)cc1 (stereo not drawn)	-8
S=c1nc(-c2ccccc2)[nH]n1CN1CCc2ccccc2C1	77*
CC(C)(C)n1nc2c(c1NC(=O)C(c1ccccc1)c1ccccc1)CSC2	-5
CC1=C(c2ccccc2)[N+](=O)C(C)(c2ccc(Br)cc2)N1[O-] (stereo not drawn)	73*
CN(Cc1ccc(F)c2cccnc12)C1(CO)CCSCC1	-3
Cc1ccc(C=Cc2sc3ccccc3[n+]2CCCS(=O)(=O)O)cc1	86*
COc1ncccc1NC(=O)NC1(c2ccc(Cl)cc2)CCC1	-6
